The record followed here is PubChem BioAssay AID504652 (National Center for Advancing Translational Sciences (NCATS), 2011).

Where “and” joins values, the source holds several entries; their conditions need not be identical. Equal entries are not always repeated. Out of some 360,000 compounds screened, about 11,000 (3.1%) were called active. Only a selection was taken, and actives are over-represented in it overall. Values without a mark were called inactive. No stated cut-off is given here; in the data, active means activity change below about -30%; inactive means the rest.
On the % scale 0 is the no-effect control and ±100 the full control effect.

D(1A) dopamine receptor (Homo sapiens), sequence (P21728 whole entry, looked up): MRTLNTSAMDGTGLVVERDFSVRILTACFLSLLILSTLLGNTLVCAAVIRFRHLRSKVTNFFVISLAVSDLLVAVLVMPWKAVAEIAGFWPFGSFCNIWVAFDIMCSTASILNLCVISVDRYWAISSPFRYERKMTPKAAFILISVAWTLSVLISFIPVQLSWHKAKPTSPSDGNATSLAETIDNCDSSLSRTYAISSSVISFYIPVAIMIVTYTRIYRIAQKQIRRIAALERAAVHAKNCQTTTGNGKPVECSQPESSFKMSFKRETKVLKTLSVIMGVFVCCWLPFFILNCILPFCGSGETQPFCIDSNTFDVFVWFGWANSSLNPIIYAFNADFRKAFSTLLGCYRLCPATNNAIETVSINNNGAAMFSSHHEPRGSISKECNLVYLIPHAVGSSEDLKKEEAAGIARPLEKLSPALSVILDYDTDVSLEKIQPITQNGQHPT

This assay addresses D(1A) dopamine receptor (Homo sapiens) (UniProt P21728). Kind of assay: Antagonist of Human D 1 Dopamine Receptor: qHTS. To be noted: HEK293 TREx D1 cells, calcium flux, dopamine EC80; at 10 µM; active compounds read low. The method, boiled down: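 Cells carrying a force-coupled, tetracycline-inducible human D1 receptor report calcium flux. Each well gets a 10 s baseline, compound with 180 s monitoring, then an EC80 dopamine stimulus with a second 180 s kinetic read.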
In general terms: In qHTS, concentration-response curves come from the screen itself.
As for `C=C1c2cc(CC)ccc2NC(=O)N1c1ccc(C)cc1`, the activity change, negative = inhibition is -37.2% (active).
As for `CCc1cccc(NC(=O)CCNS(=O)(=O)c2cccc3nonc23)c1`, the figure is 8.81% and 29.5%; as for `COc1ccc(N2CCN(C(=O)c3c(C)oc4nc(C)nc(N5CCCC5)c34)CC2)cc1`, -1.85%; as for `COc1ccc(N2CCN(S(=O)(=O)CCNC(=O)C(c3ccccc3)c3ccccc3)CC2)cc1`, -1.95%.
As for `COc1ccc(CCNC(=O)c2ccccc2-c2ccccc2C(=O)O)cc1OC`, the activity change, negative = inhibition is 0.57%.
As for `CCCOC(=O)c1c(NC(=O)c2cc3nc(-c4ccc(OC)cc4)cc(C(F)(F)F)n3n2)sc2c1CCCC2`, the figure is 1.36%; as for `COc1ccc(CNc2nc(-c3ccc(Cl)cc3)cc(C(F)(F)F)n2)cc1`, -13.9%.
Regarding `O=C(NCCNc1ccccc1[N+](=O)[O-])c1ccccc1F`, the activity change, negative = inhibition was 18.2%.
As for `CCCN1C(=O)C(O)(CC(=O)c2ccc(CC)cc2)c2cc(Br)ccc21` (stereo unspecified), the figure is -2.04%; as for `COc1ccccc1NC(=O)/C=C/C(N)=O`, 19.1%; as for `O=C(CSc1nnc(-c2cccs2)n1Cc1ccco1)c1ccc2c(c1)OCO2`, -31.7% (active).
As for `CN(C(=O)c1cccc(OC2CCN(S(=O)(=O)N(C)C)CC2)c1)C1CCOC1` (stereo unspecified), the figure is -17.2%; as for `COc1ccc(Nc2cc(C(=O)NCCCN(C)c3ccccc3)c3ccccc3n2)c(OC)c1`, -3.52%; as for `CSc1ccccc1OCc1cc(C(=O)N(C)CCc2c(C)n[nH]c2C)no1`, -4.34%.
As for `Cc1ccc(C(=O)c2ccc(N3CCN(C)CC3)c([N+](=O)[O-])c2)cc1`, the figure is -41.9% (active); as for `COc1ccc(CCNc2nc3c(-c4cccc(F)c4)nnn3c3ccccc23)cc1OC`, 1.83%.
Take `COc1ccccc1OCCNCC(O)COc1cccc2[nH]c3ccccc3c12` (stereo unspecified): the activity change, negative = inhibition was -58.7% (active) and -69% (active).
Take `O=C(c1ccc2c(c1)N(Cc1ccccc1)C(=O)c1ccccc1S2(=O)=O)N1CCC(Cc2ccccc2)CC1`: the activity change, negative = inhibition is -25.2%.
For the molecule `Cc1ccc(NS(=O)(=O)c2ccc(C(=O)NCCCN3CCOCC3)cc2)cc1`, the activity change, negative = inhibition is 26.5%.
Consider `COc1cccc(NC(=S)N(CCc2c(C)[nH]c3ccccc23)Cc2ccco2)c1`, for which the activity change, negative = inhibition was -45.7% (active).
As for `CCn1c(SCc2cc(=O)n3ccsc3n2)nc2ccccc21`, the figure is -2.02%; as for `CCOC(=O)c1c(-c2ccc(OC)cc2)oc2ccc(OCc3ccc(C(=O)OC)cc3)cc12`, 4.56%.
As for `Cc1cc(OCC(=O)NC2CCN(C)CC2)ccc1[N+](=O)[O-]`, the figure is -13%.
As for `Cc1nn(-c2ccccc2)c(Cl)c1/C=C/C(=O)c1ccc(O)cc1`, the figure is -19.2%; as for `CC(C)c1ccc(C2C(C(=O)c3ccco3)=C(O)C(=O)N2CC2CCCO2)cc1` (stereo unspecified), -6.37%; as for `NC(=O)NC(=O)C(OC(=O)CCNS(=O)(=O)c1ccccc1)c1ccccc1` (stereo unspecified), -53% (active).
With `Cc1nnc(N2CCC(C(=O)Nc3ccc(F)cc3)CC2)c2nn(-c3ccc(Cl)cc3)c(C)c12`, the activity change, negative = inhibition is -3.69%.
As for `CCC(C(=O)Nc1cccc(Cl)c1C)n1nc(-c2ccc(C)cc2)ccc1=O` (stereo unspecified), the figure is 6.67%.
As for `CC(OC(=O)CCCc1c[nH]c2ccccc12)C(=O)Nc1ccc(S(N)(=O)=O)cc1` (stereo unspecified), the figure is 8.67%; as for `COc1ccc2c(Sc3ccc(C)cc3)c(C(=O)NC(C)c3ccccc3)[nH]c2c1` (stereo unspecified), -2.66%.
As for `COCCCNC(=S)N1CCN(c2nc(-c3cccc(OC)c3)cs2)CC1`, the figure is -31% (active); as for `Cc1ccc(CN2CCC(CNC(=O)c3cnn(-c4ccc(C)cc4)c3C3CCN(C(=O)OC(C)(C)C)CC3)CC2)cc1`, 1.49%; as for `COc1cc(CCC(=O)N2CCN(c3ccccc3Cl)CC2)cc(OC)c1OC`, -35% (active).
With `CCc1ccccc1NC(=O)N1CCN(C(=O)c2nsc3ccccc23)CC1`, the activity change, negative = inhibition was 5.59%.
For `O=C(OCC(=O)N1CCc2ccccc21)c1ccc([N+](=O)[O-])cc1`, the activity change, negative = inhibition was -13%.
For the molecule `CCc1ccc(NC(=O)CSc2nc3c([nH]c4ccccc43)c(=O)n2-c2cccc(OC)c2)cc1`, the activity change, negative = inhibition is -24.8%.
As for `NS(=O)(=O)c1ccc2nc(NC(=O)CS(=O)(=O)c3ccc(F)cc3)sc2c1`, the figure is 3.05%; as for `CCc1ccc(CN(Cc2ccco2)C(=O)COc2ccc(Cl)c(C)c2)cc1`, -3.05%.
As to `Cc1ccc2nc(COc3cccc(NC(=O)c4cccc(Cl)c4)c3)cc(=O)n2c1`, the activity change, negative = inhibition was 3.14%.
As for `O=S(=O)(c1ccc2c(c1)OCCCO2)N1CCN(S(=O)(=O)c2c(F)cccc2F)CC1`, the figure is -7.05%; as for `COc1ccc(-n2c(SCC(=O)NCc3ccco3)nnc2-c2c[nH]c3ccccc23)cc1`, -90% (active); as for `N/C(Cc1ccc([N+](=O)[O-])cc1)=N\OC(=O)C1CCCCC1`, -11.7%.
`CCn1nc(C)cc1C(=O)N1CCCC(C(=O)c2cccc(OC)c2)C1` (stereo unspecified): the activity change, negative = inhibition was 0.174%.
As for `COc1cccc(NC(=O)N2CCN(C(=O)c3nsc4ccccc34)CC2)c1`, the figure is -44.8% (active); as for `COc1ccc2cc(CNc3ccc(OC)c(OC)c3)c(=O)n(CC(=O)Nc3ccccc3F)c2c1`, -14.2%.
On to `CCc1ccccc1NC(=O)c1ccc2nc(CCc3ccccc3)oc2c1`, for which the activity change, negative = inhibition was -9.13%.
As for `COc1cccc(/C=C2\Sc3ccc(C(=O)NCC4CCCO4)cc3N(C)C2=O)c1` (stereo unspecified), the figure is -38% (active).
As for `COC(=O)c1sccc1NS(=O)(=O)c1ccc(F)cc1F`, the figure is -12%; as for `COc1cc(NC(=O)CCn2nc(C)cc2C)cc(OC)c1OC`, 34.5%.
As for `COC(=O)c1scc(-c2ccccc2)c1S(=O)(=O)Nc1ccccc1`, the figure is -7.67%; as for `COCCNC(=O)c1ccc(N2CCC3(CC2)OCCO3)c([N+](=O)[O-])c1`, -74.3% (active).
With `CN(C(=O)CSc1nc2ccccc2n1Cc1ccccc1C#N)c1ccccc1`, the activity change, negative = inhibition is 5.88%.
For the molecule `Cc1ccc(C(=O)Nc2ccc(OCc3cc(=O)n4c5c(sc4n3)CCCC5)cc2)cc1`, the activity change, negative = inhibition is -13.4%.
As for `CCS(=O)(=O)n1nc(-c2ccccc2)nc1SCc1ccccc1`, the figure is -30.7% (active); as for `O=C(NCc1ccco1)c1cc2sccc2n1Cc1ccc(F)cc1`, -8.06%; as for `COc1ccc(Nc2ncc(C(=O)Nc3cc(C)ccc3OC)c3ccccc23)cc1`, -5.45%.
